Results reported in PubChem BioAssay (EPA / NIEHS).
Active and inactive are the calls of the source. Rule for the calls: active = hit-call score of the fitted dose curve at least 0.9, where 1 is the maximum; inactive = score below 0.9.

Assays:
[1] = ATG_ISRE_CIS: Attagene CIS-FACTORIAL HepG2 Assay for human Interferon Regulatory Factor 1 (IRF1) binding to an Interferon-Stimulated Response Element (ISRE) (AID 2282948); conditions: HepG2 ISRE cis-reporter (Attagene), mRNA transcription readout; actives raise or lower the signal
Outline: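 Read-out: fluorescent RT-PCR products resolved by capillary electrophoresis, reporting endogenous transcription factor activity via ISRE-driven reporter mRNA in transfected HepG2 cells dosed for 24 h; gain or loss fitted relative to DMSO.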

[2] = ATG_M_06_CIS: Attagene CIS-FACTORIAL HepG2 Assay for M06 Transcription Factor (Internal Marker) (AID 2282950); conditions: HepG2 Attagene CIS-FACTORIAL M06 internal marker reporter; actives raise or lower the signal
Outline: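 Terse: HepG2, transient MRTU transfection (FuGene 6), 24 h dosing; total RNA, oligo(dT) RT, PCR, FAM label, HpaI cut, capillary electrophoresis; bidirectional fit vs DMSO baseline; background-control endpoint.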

[3] = molecular target: Hypoxia-inducible factor 1-alpha (Homo sapiens) (UniProt Q16665); assay: ATG_HIF1a_CIS: Attagene CIS-FACTORIAL HepG2 Assay for human Hypoxia Inducible Factor 1 (HIF1A) (AID 2282951); conditions: HepG2 Attagene cis-factorial HIF1a reporter transcription; actives raise or lower the signal
Outline: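 Endogenous-TF cis reporter readout, human HepG2 cells, 24 h incubation; mRNA detected via RT-PCR and capillary electrophoresis fluorescence; DMSO-normalised bidirectional fitting.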

[4] = molecular target: Hepatocyte nuclear factor 6 (Homo sapiens) (UniProt Q9UBC0); assay: ATG_HNF6_CIS: Attagene CIS-FACTORIAL HepG2 Assay for human Hepatocyte Nuclear Factor 6 (HNF6) (AID 2282952); conditions: HepG2 Attagene cis-factorial HNF6 reporter transcription; actives raise or lower the signal
Outline: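 Endogenous transcription factor activity in human HepG2 liver cells was captured through cis-regulated reporter constructs. After 24 h treatment, reporter mRNA was measured by RT-PCR with capillary electrophoresis, and activity was fitted in both directions relative to DMSO.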

[5] = molecular target: Heat shock factor protein 1 (Homo sapiens) (UniProt Q00613); assay: ATG_HSE_CIS: Attagene CIS-FACTORIAL HepG2 Assay for human Heat Shock Transcription Factor 1 (HSE) (AID 2282953); conditions: HepG2 HSE cis-reporter, Attagene RNA transcription; actives raise or lower the signal
Outline: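 Read-out: fluorescence of reporter-specific RT-PCR fragments separated by capillary electrophoresis. HepG2 carrying transfected cis-element reporter units; 24 h dosing; activity fitted in both directions relative to DMSO baseline.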

[6] = ATG_MRE_CIS: Attagene CIS-FACTORIAL HepG2 Assay for human Metal Responsive Element (MRE) (AID 2282954); conditions: HepG2 MRE cis-reporter transcription, Attagene multiplex; actives raise or lower the signal
Outline: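 Measured here is mRNA induction from an MRE cis-element reporter in HepG2 after 24 h, quantified by fluorescence of labelled RT-PCR products on capillary electrophoresis; gain- and loss-of-signal fits use DMSO as baseline.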

[7] = ATG_PBREM_CIS: Attagene CIS-FACTORIAL HepG2 Assay for human Phenobarbital-responsive Enhancer Module (PBREM) (AID 2282955); conditions: HepG2 PBREM cis-reporter, Attagene multiplexed transcription; actives raise or lower the signal
Outline: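 Readout: reporter mRNA, fluorescent RT-PCR fragments separated by capillary electrophoresis. System: HepG2 transiently transfected with cis-regulated reporter units. Exposure: 24 h. Analysis: bidirectional, DMSO baseline.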

[8] = molecular target: Paired box protein Pax-6 (Homo sapiens) (UniProt P26367); assay: ATG_Pax6_CIS: Attagene CIS-FACTORIAL HepG2 Assay for human Paired Box 6 (PAX6) (AID 2282956); conditions: HepG2 CIS-FACTORIAL PAX6 reporter transcription, RNA readout; actives raise or lower the signal
Outline: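 Readout: reporter transcript fluorescence after RT-PCR and capillary electrophoresis. Cells: HepG2, transiently transfected with cis-regulated MRTUs. Exposure 24 h. Gain or loss of signal fitted bidirectionally relative to DMSO.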

[9] = ATG_PXRE_CIS: Attagene CIS-FACTORIAL HepG2 Assay for human Pregnane X Receptor Element (PXRE) (AID 2282957); conditions: HepG2 Attagene CIS-FACTORIAL PXRE reporter, mRNA; actives raise or lower the signal
Outline: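 Endogenous transcription factor activity in HepG2 was gauged through induction of reporter mRNA driven by a cis-regulating promoter element, sampled 24 h post-treatment. Activity was fitted in both directions against DMSO negative control.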

[10] = ATG_PPRE_CIS: Attagene CIS-FACTORIAL HepG2 Assay for human Peroxisome Proliferator-activated Response Element (PPRE) (AID 2282958); conditions: HepG2 PPRE cis-element reporter, Attagene transcription factor profiling; actives raise or lower the signal
Outline: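 After human HepG2 hepatoma cells were transiently transfected with cis-promoter reporter constructs, they were exposed to test chemicals for 24 hours. Reporter RNA was then reverse-transcribed, PCR-amplified, FAM-labeled, HpaI-digested and quantified by capillary electrophoresis.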

[11] = ATG_RORE_CIS: Attagene CIS-FACTORIAL HepG2 Assay for human RAR-related Orphan Receptor Element (RORE) (AID 2282959); conditions: HepG2 Attagene cis-factorial RORE reporter, mRNA; actives raise or lower the signal
Outline: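 Measured here: transcript induction of a cis-regulated reporter in HepG2 cells transiently transfected via FuGene 6. After 24 h, RNA was processed by RT-PCR and fluorescent capillary electrophoresis; DMSO defined baseline activity.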

[12] = ATG_Sox_CIS: Attagene CIS-FACTORIAL HepG2 Assay for human SRY-box transcription factor (SOX) (AID 2282960); conditions: HepG2 Attagene cis-factorial SOX reporter, mRNA; actives raise or lower the signal
Outline: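 Using transiently transfected HepG2 cells, reporter transcription driven by cis elements was assessed 24 h after dosing. Signal was fluorescence of capillary-separated RT-PCR products, with DMSO defining baseline activity.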

[13] = molecular target: Transcription factor Sp1 (Homo sapiens) (UniProt P08047); assay: ATG_Sp1_CIS: Attagene CIS-FACTORIAL HepG2 Assay for human Specificity Protein 1 (Sp1) (AID 2282961); conditions: HepG2 Sp1 cis-reporter transcription, actives raise or lower the signal
Outline: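 After transient transfection of HepG2 cells with cis-promoter reporter units and 24 h chemical treatment, reporter transcripts were quantified by RT-PCR and capillary electrophoresis fluorescence. Gain- and loss-of-signal fitted against DMSO.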

[14] = ATG_SREBP_CIS: Attagene CIS-FACTORIAL HepG2 Assay for human Sterol Regulatory Element Binding (SREBP) (AID 2282962); conditions: HepG2 Attagene cis-factorial SREBP reporter, mRNA; actives raise or lower the signal
Outline: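 Readout: fluorescent reporter-transcript peaks resolved by capillary electrophoresis after RT-PCR. Cells were human HepG2 carrying transfected cis-promoter reporter constructs, dosed for 24 h. Gain or loss of signal was fitted against DMSO controls.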

[15] = molecular target: Signal transducer and activator of transcription 3 (Homo sapiens) (UniProt P40763); assay: ATG_STAT3_CIS: Attagene CIS-FACTORIAL HepG2 Assay for human Signal Transducer and Activator of Transcription 3 (STAT3) (AID 2282963); conditions: HepG2, Attagene cis-factorial STAT3 reporter transcription; actives raise or lower the signal
Outline: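 Fluorescence intensity of 6-FAM-labelled reporter fragments, separated by capillary electrophoresis after RT-PCR, gave the signal. Cells were HepG2 transfected with cis-element reporter units and treated 24 h; fitting was bidirectional relative to DMSO.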

[16] = ATG_TA_CIS: Attagene CIS-FACTORIAL HepG2 Assay for human TA Basal Promoter (AID 2282964); conditions: HepG2 Attagene CIS-factorial TA basal promoter reporter; actives raise or lower the signal
Outline: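 Transfected HepG2, 24 h compound exposure; RNA → RT-PCR → FAM primer extension → HpaI cut → CE fluorescence. Gain/loss-of-signal fitted against DMSO negative control. Background-control readout.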

[17] = ATG_TCF_b_cat_CIS: Attagene CIS-FACTORIAL HepG2 Assay for human T-Cell-Factor with beta-catenin (TCF/b-cat) (AID 2282965); conditions: HepG2 TCF/beta-catenin cis-reporter transcription, actives raise or lower the signal
Outline: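 HepG2 cells transiently transfected with cis-promoter-driven multiplexed reporter units; reporter mRNA measured 24 h after dosing by RT-PCR, FAM labelling, HpaI digestion and capillary electrophoresis. Bidirectional fitting relative to DMSO baseline.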

[18] = ATG_M_32_CIS: Attagene CIS-FACTORIAL HepG2 Assay for M32 Transcription Factor (Internal Marker) (AID 2282949); conditions: HepG2 Attagene cis-factorial M32 reporter, mRNA; actives raise or lower the signal;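 note: background control marker of the multiplexed CIS panel rather than a real target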
Outline: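 HepG2 human liver cells transiently transfected with cis-promoter-driven multiple reporter transcription units, dosed 24 h. Reporter mRNA quantified by RT-PCR, FAM-labelled primer extension, HpaI digest and capillary electrophoresis; bidirectional fit versus DMSO baseline.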

Measured: AC50

Sequence of Signal transducer and activator of transcription 3 (Homo sapiens) (P40763 whole entry, looked up, the tested form may be a part): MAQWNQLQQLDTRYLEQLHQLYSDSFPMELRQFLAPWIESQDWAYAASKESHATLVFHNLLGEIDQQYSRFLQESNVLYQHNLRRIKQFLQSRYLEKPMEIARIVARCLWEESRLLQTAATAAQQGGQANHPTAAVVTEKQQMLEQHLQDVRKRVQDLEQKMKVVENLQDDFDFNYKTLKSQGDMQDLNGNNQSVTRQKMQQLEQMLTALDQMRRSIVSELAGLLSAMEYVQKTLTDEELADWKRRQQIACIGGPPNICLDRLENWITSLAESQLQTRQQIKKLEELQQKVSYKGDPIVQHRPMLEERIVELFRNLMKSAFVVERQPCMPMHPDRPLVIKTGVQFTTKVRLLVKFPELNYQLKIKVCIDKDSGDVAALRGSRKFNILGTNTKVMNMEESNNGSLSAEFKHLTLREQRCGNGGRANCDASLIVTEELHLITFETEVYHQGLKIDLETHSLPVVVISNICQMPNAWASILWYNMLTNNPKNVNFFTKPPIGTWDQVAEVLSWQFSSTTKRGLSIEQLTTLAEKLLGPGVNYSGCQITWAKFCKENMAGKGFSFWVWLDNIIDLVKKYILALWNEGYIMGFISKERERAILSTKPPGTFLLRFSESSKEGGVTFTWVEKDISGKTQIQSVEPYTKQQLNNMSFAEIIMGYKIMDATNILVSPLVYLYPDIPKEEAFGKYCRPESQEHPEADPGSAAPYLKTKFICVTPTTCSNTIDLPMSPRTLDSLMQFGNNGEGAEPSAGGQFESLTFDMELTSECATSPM
Sequence of Paired box protein Pax-6 (Homo sapiens) (P26367 whole entry, looked up): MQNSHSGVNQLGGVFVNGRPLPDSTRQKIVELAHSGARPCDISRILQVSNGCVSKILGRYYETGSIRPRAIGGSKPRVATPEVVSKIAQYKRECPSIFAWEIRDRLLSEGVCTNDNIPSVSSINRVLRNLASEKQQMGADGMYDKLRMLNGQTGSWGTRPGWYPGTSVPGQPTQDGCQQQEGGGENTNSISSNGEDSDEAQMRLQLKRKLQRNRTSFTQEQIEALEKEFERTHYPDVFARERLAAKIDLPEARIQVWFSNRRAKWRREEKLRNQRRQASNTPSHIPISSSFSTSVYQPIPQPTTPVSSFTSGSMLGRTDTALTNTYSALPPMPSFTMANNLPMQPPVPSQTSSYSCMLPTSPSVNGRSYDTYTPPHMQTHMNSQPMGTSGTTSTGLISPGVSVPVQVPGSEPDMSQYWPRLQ
Sequence of Transcription factor Sp1 (Homo sapiens) (P08047 whole entry, looked up): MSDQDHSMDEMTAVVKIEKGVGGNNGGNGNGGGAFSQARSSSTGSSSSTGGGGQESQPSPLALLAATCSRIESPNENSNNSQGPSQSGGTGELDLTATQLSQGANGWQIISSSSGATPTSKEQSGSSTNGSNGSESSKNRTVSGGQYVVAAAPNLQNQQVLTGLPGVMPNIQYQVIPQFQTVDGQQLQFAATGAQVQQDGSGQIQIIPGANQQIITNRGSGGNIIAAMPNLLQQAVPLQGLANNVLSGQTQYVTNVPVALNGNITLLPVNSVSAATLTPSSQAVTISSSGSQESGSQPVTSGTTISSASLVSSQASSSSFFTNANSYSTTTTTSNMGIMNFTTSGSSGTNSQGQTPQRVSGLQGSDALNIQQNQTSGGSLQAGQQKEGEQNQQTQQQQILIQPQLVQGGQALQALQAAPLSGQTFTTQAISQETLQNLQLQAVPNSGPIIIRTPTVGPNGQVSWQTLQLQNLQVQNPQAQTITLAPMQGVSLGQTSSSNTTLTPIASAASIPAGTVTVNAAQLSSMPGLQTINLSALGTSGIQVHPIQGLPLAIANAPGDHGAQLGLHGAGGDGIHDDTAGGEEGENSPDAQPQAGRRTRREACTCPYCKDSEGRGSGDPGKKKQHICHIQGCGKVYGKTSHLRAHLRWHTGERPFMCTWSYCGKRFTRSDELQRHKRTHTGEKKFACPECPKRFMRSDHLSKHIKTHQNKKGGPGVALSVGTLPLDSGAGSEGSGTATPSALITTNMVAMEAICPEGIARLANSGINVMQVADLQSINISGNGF
Sequence of Hepatocyte nuclear factor 6 (Homo sapiens) (Q9UBC0 whole entry, looked up): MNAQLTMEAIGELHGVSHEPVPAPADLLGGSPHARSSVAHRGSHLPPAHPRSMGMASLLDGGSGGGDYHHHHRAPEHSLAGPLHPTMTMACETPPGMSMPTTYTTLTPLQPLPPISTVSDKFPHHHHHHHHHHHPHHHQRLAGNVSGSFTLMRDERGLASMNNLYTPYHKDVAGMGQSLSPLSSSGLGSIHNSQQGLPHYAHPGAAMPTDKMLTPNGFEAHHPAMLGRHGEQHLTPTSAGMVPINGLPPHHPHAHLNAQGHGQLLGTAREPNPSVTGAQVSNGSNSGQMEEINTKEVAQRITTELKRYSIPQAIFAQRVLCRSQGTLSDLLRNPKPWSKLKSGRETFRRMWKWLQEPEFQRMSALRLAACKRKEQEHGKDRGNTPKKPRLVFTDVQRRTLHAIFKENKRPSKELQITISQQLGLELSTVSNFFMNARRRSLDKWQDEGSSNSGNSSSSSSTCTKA
Sequence of Heat shock factor protein 1 (Homo sapiens) (Q00613 whole entry, looked up, the tested form may be a part): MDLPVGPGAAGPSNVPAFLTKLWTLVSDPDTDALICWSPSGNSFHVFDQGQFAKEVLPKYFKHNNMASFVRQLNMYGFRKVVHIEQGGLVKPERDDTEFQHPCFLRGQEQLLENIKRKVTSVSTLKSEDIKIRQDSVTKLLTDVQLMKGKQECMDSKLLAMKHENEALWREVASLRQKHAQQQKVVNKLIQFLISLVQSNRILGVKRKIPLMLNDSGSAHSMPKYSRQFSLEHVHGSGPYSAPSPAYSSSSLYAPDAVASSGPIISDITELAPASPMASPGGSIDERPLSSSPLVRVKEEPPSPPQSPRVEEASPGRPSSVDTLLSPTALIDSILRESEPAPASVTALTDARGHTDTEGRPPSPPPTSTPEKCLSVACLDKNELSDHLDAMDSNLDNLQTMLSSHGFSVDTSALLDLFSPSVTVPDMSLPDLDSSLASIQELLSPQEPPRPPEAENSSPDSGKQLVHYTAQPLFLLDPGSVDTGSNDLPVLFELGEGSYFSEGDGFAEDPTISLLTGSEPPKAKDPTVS
Sequence of Hypoxia-inducible factor 1-alpha (Homo sapiens) (Q16665 whole entry, looked up): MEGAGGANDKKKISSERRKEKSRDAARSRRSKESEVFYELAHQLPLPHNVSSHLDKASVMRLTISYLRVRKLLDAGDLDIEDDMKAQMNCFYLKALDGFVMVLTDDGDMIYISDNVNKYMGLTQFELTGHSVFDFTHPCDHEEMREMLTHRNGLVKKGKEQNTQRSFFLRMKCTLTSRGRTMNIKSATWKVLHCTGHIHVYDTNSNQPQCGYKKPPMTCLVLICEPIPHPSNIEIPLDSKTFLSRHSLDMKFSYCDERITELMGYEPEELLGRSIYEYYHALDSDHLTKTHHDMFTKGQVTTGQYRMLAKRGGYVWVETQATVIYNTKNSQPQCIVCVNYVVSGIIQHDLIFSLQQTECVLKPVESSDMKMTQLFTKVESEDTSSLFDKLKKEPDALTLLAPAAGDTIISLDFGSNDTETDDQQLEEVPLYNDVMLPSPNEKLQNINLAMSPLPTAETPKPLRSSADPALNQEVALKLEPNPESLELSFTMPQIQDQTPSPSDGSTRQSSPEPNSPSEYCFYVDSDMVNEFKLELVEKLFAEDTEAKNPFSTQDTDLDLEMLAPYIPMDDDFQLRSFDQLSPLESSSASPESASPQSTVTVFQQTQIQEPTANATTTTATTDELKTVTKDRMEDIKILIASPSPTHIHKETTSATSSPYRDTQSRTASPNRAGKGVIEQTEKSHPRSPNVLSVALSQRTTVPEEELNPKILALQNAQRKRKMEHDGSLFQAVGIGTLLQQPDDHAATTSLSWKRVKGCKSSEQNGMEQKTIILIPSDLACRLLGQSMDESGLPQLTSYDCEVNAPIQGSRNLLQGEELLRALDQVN

O=c1[nH]c(=O)[nH]c(=O)[nH]1
not listed: [18]
inactive: all other assays above

O=C(O)C(Cl)(Cl)Cl
not listed: [9]
inactive: all other assays above

ClC(Cl)=C(Cl)C(Cl)=C(Cl)Cl
active: [1] 100 µM | [5] 144 µM | [6] 152 µM | [13] 160 µM | [14] 156 µM | [17] 40.4 µM
not listed: [7] | [9]
inactive: all other assays above

CC(C)OC(=O)Nc1ccccc1
active: [9] 100 µM
not listed: [10] | [17]
inactive: all other assays above

CC(C#N)CCC#N (stereo not drawn)
not listed: [7]
inactive: all other assays above
